Several values for one entry are separate records, joined by “and”; a condition that tells them apart may be missing. Equal values may be shown once. Results filed as inconclusive are left out. Entries that show only a call come without a potency. The source holds several records for some structures; these can differ, active in one and inactive in another. Activity calls are given as the source filed them. The call rests on the fitted dose curve.
What was measured:
[1] = biological target: Acetylcholinesterase (Homo sapiens) (UniProt P22303); test: Acetylcholinesterase (AChE) small molecule antagonists: colormetric cell-based qHTS assay (AID 1347395); further: nearly all actives have a fitted effect of over 30% in size; further: potency means the concentration at half of the fitted maximal effect
Method in brief: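 Quantitative HTS in attached SH-SY5Y cells: 30 min compound exposure, then 90 min with acetylthiocholine and DTNB at 37 C; colour from thiocholine reports AChE activity.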

[2] = biological target: Acetylcholinesterase (Homo sapiens) (UniProt P22303); test: Acetylcholinesterase (AChE) small molecule antagonists: enzyme-based qHTS assay (AID 1347397); details: Potency: AChE enzyme activity inhibition; outcome: AChE enzyme activity inhibition; further: nearly all actives have a fitted effect of over 55% in size; further: potency means the concentration at half of the fitted maximal effect
Method in brief: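 Human recombinant acetylcholinesterase; substrate acetylthiocholine; thiocholine quantified with DTNB (colorimetric). Compound preincubation 30 min RT; reaction 10 min RT.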

[3] = biological target: Acetylcholinesterase (Homo sapiens) (UniProt P22303); test: Acetylcholinesterase (AChE) small molecule antagonists: fluorescence cell-based qHTS assay (AID 1347398); details: Potency: AChE activity; outcome: AChE activity; further: nearly all actives have a fitted effect of over 50% in size; further: potency means the concentration at half of the fitted maximal effect
Method in brief: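 Thiocholine generated from acetylthiocholine by SH-SY5Y cell AChE is detected with Thiolite Green (Ex/Em 490/520 nm) after 40 min at room temperature, following 30 min compound pretreatment at 37 C.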

[4] = biological target: Acetylcholinesterase (Homo sapiens) (UniProt P22303); test: Acetylcholinesterase (AChE) small molecule antagonists: enzyme-based qHTS assay with human liver microsomes (AID 1347399); details: Potency: qHTS inhibition; outcome: qHTS inhibition; further: nearly all actives have a fitted effect of over 60% in size
Method in brief: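 Recombinant human AChE (50 mU/mL in the enzyme mix) and human liver microsomes (0.25 mg/mL final) were preincubated with compound and NADPH (0.25 mg/mL final) for 30 min at 37 C. Acetylthiocholine/DTNB was then added; thiocholine was read colorimetrically after 10 min at room temperature.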

Sequence of Acetylcholinesterase (Homo sapiens) (P22303 whole entry, looked up): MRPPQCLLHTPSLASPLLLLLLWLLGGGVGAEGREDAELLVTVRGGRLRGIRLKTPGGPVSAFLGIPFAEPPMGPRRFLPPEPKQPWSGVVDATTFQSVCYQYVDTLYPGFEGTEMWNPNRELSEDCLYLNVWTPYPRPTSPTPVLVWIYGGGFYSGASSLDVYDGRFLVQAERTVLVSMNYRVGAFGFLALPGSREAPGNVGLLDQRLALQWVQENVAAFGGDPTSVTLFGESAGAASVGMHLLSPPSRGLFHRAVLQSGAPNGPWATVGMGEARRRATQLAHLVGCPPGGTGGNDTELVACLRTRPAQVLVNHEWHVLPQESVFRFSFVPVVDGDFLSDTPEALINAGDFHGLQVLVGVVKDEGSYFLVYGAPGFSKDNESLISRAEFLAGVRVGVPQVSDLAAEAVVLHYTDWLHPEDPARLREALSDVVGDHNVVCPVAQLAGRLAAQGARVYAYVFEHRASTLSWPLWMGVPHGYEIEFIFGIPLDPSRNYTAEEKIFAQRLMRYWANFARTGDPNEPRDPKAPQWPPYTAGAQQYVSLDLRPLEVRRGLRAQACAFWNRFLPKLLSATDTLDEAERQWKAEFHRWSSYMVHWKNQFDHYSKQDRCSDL

O=C(N/N=C/c1ccc([N+](=O)[O-])o1)c1ccc(O)cc1
Potency [1]: inactive
Potency [2]: inactive
Potency [3]: inactive
Potency [4]: inactive

CC1=CC(O)CC(C)(C)C1 (stereo not given)
Potency [1]: inactive
Potency [2]: inactive
Potency [3]: inactive
Potency [4]: inactive

C[C@H](N)[C@H](O)c1cccc(O)c1
Potency [1]: inactive
Potency [2]: inactive
Potency [3]: inactive
Potency [4]: inactive

NS(=O)(=O)c1ccccc1OC(F)(F)F
Potency [1]: inactive
Potency [2]: inactive
Potency [3]: inactive
Potency [4]: inactive

CCCCOC(=O)C(=O)OCCCC
Potency [1]: inactive
Potency [2]: inactive
Potency [3]: inactive
Potency [4]: inactive

CCC(C(=O)NC(=O)NC(C)=O)c1ccccc1 (stereo not given)
Potency [1]: inactive
Potency [2]: inactive
Potency [3]: inactive
Potency [4]: inactive

NS(=O)(=O)c1cc2c(cc1Cl)NC(C1CC3C=CC1C3)NS2(=O)=O (stereo not given)
Potency [1]: inactive
Potency [2]: inactive
Potency [3]: inactive
Potency [4]: inactive

Cc1ncc(COP(=O)(O)O)c(C=O)c1O
Potency [1]: inactive
Potency [2]: inactive
Potency [3]: inactive
Potency [4]: inactive

C=CC(C)(O)CC/C=C(/C)CCC=C(C)C (stereo not given)
Potency [1]: inactive
Potency [2]: inactive
Potency [3]: inactive
Potency [4]: inactive

CCCCC=O
Potency [1]: inactive
Potency [2]: inactive
Potency [3]: inactive
Potency [4]: inactive

O=C(O)/C=C/c1cnc[nH]1
Potency [1]: inactive
Potency [2]: inactive
Potency [3]: inactive
Potency [4]: inactive

O=c1[nH]cc(F)c(=O)[nH]1
Potency [1]: 20.8 µM (active) and inactive
Potency [2]: inactive
Potency [3]: inactive
Potency [4]: inactive

NCCc1ccc(O)c(O)c1
outcome [1]: inactive
outcome [2]: inactive
outcome [3]: inactive
outcome [4]: inactive

O=C(OCCCCCCOC(=O)c1ccccc1)c1ccccc1
Potency [1]: inactive
Potency [2]: inactive
Potency [3]: inactive
Potency [4]: inactive

C=C1c2cccc(O)c2C(O)=C2C(=O)[C@]3(O)C(O)=C(C(N)=O)C(=O)[C@@H](N(C)C)[C@@H]3[C@@H](O)[C@H]12
Potency [1]: inactive
Potency [2]: inactive
Potency [3]: inactive
Potency [4]: inactive

ClCCCl
Potency [1]: inactive
Potency [2]: inactive
Potency [3]: inactive
Potency [4]: inactive

CCOC(=O)Cn1cccc1-c1nc(-c2ccc(OC)cc2)c(-c2ccc(OC)cc2)s1
Potency [1]: inactive
Potency [2]: inactive
Potency [3]: inactive
Potency [4]: inactive

CCCCCCC(CCCCCCCCCCC(=O)OCC(COC(C)=O)OC(C)=O)OC(C)=O (stereo not given)
Potency [1]: inactive
Potency [2]: inactive
Potency [3]: inactive
Potency [4]: inactive

N/C(=N\N=C\c1ccc(Cl)cc1)N/N=C/c1ccc(Cl)cc1
Potency [1]: inactive
Potency [2]: inactive
Potency [3]: inactive
Potency [4]: inactive

O=C1NCN(c2ccccc2)C12CCN(CCCC(c1ccc(F)cc1)c1ccc(F)cc1)CC2
Potency [1]: inactive
Potency [2]: inactive
Potency [3]: inactive
Potency [4]: inactive

CC1(C)CC(=O)CC(C)(C)N1
Potency [1]: inactive
Potency [2]: inactive
Potency [3]: inactive
Potency [4]: inactive

COC1CCC=CO1 (stereo not given)
Potency [1]: inactive
Potency [2]: inactive
Potency [3]: inactive
Potency [4]: inactive

CCCCN=C(N)N=C(N)N
Potency [1]: inactive
Potency [2]: inactive
Potency [3]: inactive
Potency [4]: inactive

CC/C=C\CCOC(C)OCC (stereo not given)
Potency [1]: inactive
Potency [2]: inactive
Potency [3]: inactive
Potency [4]: inactive

O=C1OC2(c3ccccc31)c1cc(I)c(O)c(I)c1Oc1c2cc(I)c(O)c1I
Potency [1]: 36 µM (active) and inactive
Potency [2]: 40.4 µM (active) and inactive
Potency [3]: inactive
Potency [4]: inactive

CCCCC(CC)COC(=O)C(C#N)=C(c1ccccc1)c1ccccc1 (stereo not given)
Potency [1]: inactive
Potency [2]: inactive
Potency [3]: inactive
Potency [4]: inactive

O=C1c2ccccc2C(=O)N1CO
Potency [1]: inactive
Potency [2]: inactive
Potency [3]: inactive
Potency [4]: inactive

O=C(O)c1ccccc1C(=O)O
Potency [1]: inactive
Potency [2]: inactive
Potency [3]: inactive
Potency [4]: inactive

CCCCC(O)/C=C(C)/C=C/C=C/C(=O)N1CCCC1=O (stereo not given)
Potency [1]: inactive
Potency [2]: inactive
Potency [3]: inactive
Potency [4]: inactive

CC(C=O)c1ccccc1 (stereo not given)
Potency [1]: inactive
Potency [2]: inactive
Potency [3]: inactive
Potency [4]: inactive

N#Cc1ccccc1O
Potency [1]: inactive
Potency [2]: inactive
Potency [3]: inactive
Potency [4]: inactive

Cc1cc(=O)oc2cc(O)cc(O)c12
Potency [1]: inactive
Potency [2]: inactive
Potency [3]: inactive
Potency [4]: inactive

CCOC(=O)Cc1cccc2ccccc12
Potency [1]: inactive
Potency [2]: inactive
Potency [3]: inactive
Potency [4]: inactive

COc1ccc(C(=O)N2CCN(CC(=O)N3CCOCC3)CC2)cc1
Potency [1]: inactive
Potency [2]: inactive
Potency [3]: inactive
Potency [4]: inactive

CCCCCCCCCCCCCC[N+](C)(C)C
Potency [1]: inactive
Potency [2]: 30.6 µM (active) and 70.9 µM (active) and inactive
Potency [3]: 61.1 µM (active) and 39.9 µM (active)
Potency [4]: inactive

COC(OC)C(C)c1ccccc1 (stereo not given)
Potency [1]: inactive
Potency [2]: inactive
Potency [3]: inactive
Potency [4]: inactive

CC1=CC[C@@H]2C[C@H]1C2(C)C
activity, negative = inhibition [1]: 7.66% [at 23.6 µM] (inactive)
activity change, negative = inhibition [2]: 0.56% [at 23.6 µM] (inactive)
activity change, negative = inhibition [3]: 0.301% [at 23.8 µM] (inactive)
activity change, negative = inhibition [4]: -3.81% [at 23.6 µM] (inactive)

CCCCCCCCCC(=O)OC
Potency [1]: inactive
Potency [2]: inactive
Potency [3]: 34.9 µM (active) and inactive
Potency [4]: inactive

O=C(O)CONC(=O)c1ccccc1
Potency [1]: inactive
Potency [2]: inactive
Potency [3]: inactive
Potency [4]: inactive

Cc1nnc(NS(=O)(=O)c2ccc(N)cc2)s1
Potency [1]: inactive
Potency [2]: inactive
Potency [3]: inactive
Potency [4]: inactive

CCCCC(CC)COP(=O)(OCC(CC)CCCC)OCC(CC)CCCC (stereo not given)
Potency [1]: inactive
Potency [2]: inactive
Potency [3]: inactive
Potency [4]: inactive

CCn1c2ccccc2c2ccccc21
Potency [1]: inactive
Potency [2]: inactive
Potency [3]: inactive
Potency [4]: inactive

CC(=O)Nc1ccn(C2COC(COC(=O)c3ccccc3)O2)c(=O)n1 (stereo not given)
Potency [1]: inactive
Potency [2]: inactive
Potency [3]: inactive
Potency [4]: inactive

CCOC(=O)C1OC1c1ccccc1 (stereo not given)
Potency [1]: inactive
Potency [2]: inactive
Potency [3]: inactive
Potency [4]: inactive

CCOC(OCC)OCC
Potency [1]: inactive
Potency [2]: inactive
Potency [3]: inactive
Potency [4]: inactive

COCC(C)OC(C)=O (stereo not given)
Potency [1]: inactive
Potency [2]: inactive
Potency [3]: inactive
Potency [4]: inactive

O=[N+]([O-])c1ccccc1C(F)(F)F
Potency [1]: inactive
Potency [2]: inactive
Potency [3]: inactive
Potency [4]: inactive

NC(=O)N/N=C/c1ccc([N+](=O)[O-])o1
Potency [1]: inactive
Potency [2]: inactive
Potency [3]: inactive
Potency [4]: inactive

NCCOCCN
Potency [1]: inactive
Potency [2]: inactive
Potency [3]: inactive
Potency [4]: inactive

Fc1ccc(C(c2ccc(F)cc2)N2CCNCC2)cc1
Potency [1]: inactive
Potency [2]: inactive
Potency [3]: inactive
Potency [4]: inactive

CC(C(=O)O)c1cccc(Oc2ccccc2)c1 (stereo not given)
Potency [1]: inactive
Potency [2]: inactive
Potency [3]: inactive
Potency [4]: inactive

C=C(C)C(=O)OCCOC(=O)C(=C)C
Potency [1]: inactive
Potency [2]: inactive
Potency [3]: inactive
Potency [4]: inactive

CC(=O)OCC(=O)[C@H]1CC[C@H]2[C@@H]3CCC4=CC(=O)CC[C@]4(C)[C@H]3CC[C@]12C
Potency [1]: inactive
Potency [2]: inactive
Potency [3]: inactive
Potency [4]: inactive

NCCCC[C@H](N[C@@H](CCc1ccccc1)C(=O)O)C(=O)N1CCC[C@H]1C(=O)O
Potency [1]: inactive
Potency [2]: inactive
Potency [3]: inactive
Potency [4]: inactive

CC(C)(O)C(=O)c1ccc(OCCO)cc1
Potency [1]: inactive
Potency [2]: inactive
Potency [3]: inactive
Potency [4]: inactive

Cc1cc(=O)oc2cc(O)ccc12
Potency [1]: inactive
Potency [2]: inactive
Potency [3]: inactive
Potency [4]: inactive

Cc1cccc(C(=O)O)c1O
Potency [1]: inactive
Potency [2]: inactive
Potency [3]: inactive
Potency [4]: inactive

Nc1cc(Cl)c(N)c(Cl)c1
Potency [1]: 79 µM (active) and inactive
Potency [2]: inactive
Potency [3]: 55.9 µM (active) and inactive
Potency [4]: inactive

O=C(O)c1ccccc1-n1cc(C(=O)O)c(=O)c2cc(Nc3c(F)cc(F)cc3Cl)c(Cl)cc21
Potency [1]: inactive
Potency [2]: inactive
Potency [3]: inactive
Potency [4]: inactive

CCn1c2ccccc2c2cc([N+](=O)[O-])ccc21
Potency [1]: inactive
Potency [2]: inactive
Potency [3]: inactive
Potency [4]: inactive
